Experimental data: the supplement of paper PMC11732987, “Enantioselective OTUD7B fragment discovery through chemoproteomics screening and high-throughput optimisation” (Communications Chemistry, 2025)

Assays:
Assay in all cases: log2 ratio of Biotin-Ahx-Ub-VS probe labelling (fragment/DMSO); higher = less target engagement (more negative = stronger competition), active = hit call of the paper (q ≤ 0.05, log2 ratio ≤ -1)
Settings in all cases: compound concentration: 200 uM; treatment time: 3 h
[1] = target: USP34 (UniProt Q70CQ2)
How it was run: (§1)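 Labelled DUBs from HEK293T lysate were NeutrAvidin-enriched, digested with LysC and trypsin, and run by diaPASEF LC-MS/MS. Before that, each 495 µg sample in Tris/CHAPS/IGEPAL buffer with protease inhibitors was treated in triplicate with fragment at 200 µM or vehicle for 3 h, then with Biotin-Ahx-Ub-VS at 0.5 µM final for 1 h. Values are average log2 ratios of fragment over vehicle by unpaired t-test, based on global-median-normalised Spectronaut label-free quantities from proteins with ≥2 unique peptides.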

[2] = target: T1, USP36 (UniProt Q9P275)
T1 sequence (whole entry): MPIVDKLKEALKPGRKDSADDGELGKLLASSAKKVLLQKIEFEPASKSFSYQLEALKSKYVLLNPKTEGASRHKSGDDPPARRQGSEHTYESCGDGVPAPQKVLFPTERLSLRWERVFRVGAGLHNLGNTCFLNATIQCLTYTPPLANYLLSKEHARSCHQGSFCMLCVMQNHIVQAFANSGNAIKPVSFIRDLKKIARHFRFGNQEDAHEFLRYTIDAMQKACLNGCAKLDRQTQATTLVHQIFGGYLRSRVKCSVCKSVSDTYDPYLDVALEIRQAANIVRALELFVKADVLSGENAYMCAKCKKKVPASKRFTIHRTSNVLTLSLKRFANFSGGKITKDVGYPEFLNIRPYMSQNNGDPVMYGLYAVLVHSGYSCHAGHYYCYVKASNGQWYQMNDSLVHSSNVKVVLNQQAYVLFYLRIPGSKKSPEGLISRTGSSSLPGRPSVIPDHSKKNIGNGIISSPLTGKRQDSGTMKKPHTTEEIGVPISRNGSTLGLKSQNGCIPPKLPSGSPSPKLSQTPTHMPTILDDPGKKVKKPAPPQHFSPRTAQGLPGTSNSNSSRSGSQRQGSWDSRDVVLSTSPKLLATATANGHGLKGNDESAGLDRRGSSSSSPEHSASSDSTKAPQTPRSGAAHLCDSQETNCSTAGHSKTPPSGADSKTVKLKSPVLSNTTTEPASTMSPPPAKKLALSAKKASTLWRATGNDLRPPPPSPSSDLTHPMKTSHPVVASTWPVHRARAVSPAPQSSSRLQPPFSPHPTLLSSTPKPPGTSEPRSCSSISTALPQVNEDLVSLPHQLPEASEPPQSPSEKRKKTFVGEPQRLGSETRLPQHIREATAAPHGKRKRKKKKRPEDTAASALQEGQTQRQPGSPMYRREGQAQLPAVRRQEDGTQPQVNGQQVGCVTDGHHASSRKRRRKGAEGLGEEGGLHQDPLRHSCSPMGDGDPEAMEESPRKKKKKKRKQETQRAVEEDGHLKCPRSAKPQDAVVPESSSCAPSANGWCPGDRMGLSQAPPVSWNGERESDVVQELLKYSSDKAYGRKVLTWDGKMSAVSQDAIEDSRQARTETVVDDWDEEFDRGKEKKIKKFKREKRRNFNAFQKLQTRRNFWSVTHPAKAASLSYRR
How it was run: as §1

[3] = target: T2, USP38 (UniProt Q8NB14)
T2 sequence (whole entry): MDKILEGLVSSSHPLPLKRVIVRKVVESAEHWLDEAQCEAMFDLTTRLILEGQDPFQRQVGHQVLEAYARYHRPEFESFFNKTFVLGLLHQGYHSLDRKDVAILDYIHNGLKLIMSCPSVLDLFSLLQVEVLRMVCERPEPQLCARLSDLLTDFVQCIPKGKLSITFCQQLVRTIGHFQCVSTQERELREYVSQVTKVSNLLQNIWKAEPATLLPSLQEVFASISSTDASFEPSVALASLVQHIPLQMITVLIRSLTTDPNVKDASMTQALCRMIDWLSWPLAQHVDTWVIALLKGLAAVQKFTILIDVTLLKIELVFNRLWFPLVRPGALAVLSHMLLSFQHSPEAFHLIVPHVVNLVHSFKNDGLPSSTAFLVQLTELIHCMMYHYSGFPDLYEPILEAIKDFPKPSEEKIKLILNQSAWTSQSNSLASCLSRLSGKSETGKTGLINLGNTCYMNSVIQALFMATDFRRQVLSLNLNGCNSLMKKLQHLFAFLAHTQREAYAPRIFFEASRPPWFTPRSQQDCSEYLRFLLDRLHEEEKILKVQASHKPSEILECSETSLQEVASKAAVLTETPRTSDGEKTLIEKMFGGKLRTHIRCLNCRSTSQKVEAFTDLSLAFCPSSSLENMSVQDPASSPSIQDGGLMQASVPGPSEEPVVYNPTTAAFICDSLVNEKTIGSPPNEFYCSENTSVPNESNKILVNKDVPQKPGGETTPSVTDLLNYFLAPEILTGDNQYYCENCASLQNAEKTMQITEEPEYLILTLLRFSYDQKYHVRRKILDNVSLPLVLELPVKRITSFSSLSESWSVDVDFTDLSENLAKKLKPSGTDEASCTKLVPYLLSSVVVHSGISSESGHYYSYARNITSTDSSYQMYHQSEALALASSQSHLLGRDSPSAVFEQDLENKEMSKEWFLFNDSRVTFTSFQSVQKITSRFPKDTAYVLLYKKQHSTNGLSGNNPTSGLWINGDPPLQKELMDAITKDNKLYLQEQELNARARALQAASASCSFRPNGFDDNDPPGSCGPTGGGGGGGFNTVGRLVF
How it was run: as §1

[4] = target: T3, USP39 (UniProt Q53GS9)
T3 sequence (whole entry): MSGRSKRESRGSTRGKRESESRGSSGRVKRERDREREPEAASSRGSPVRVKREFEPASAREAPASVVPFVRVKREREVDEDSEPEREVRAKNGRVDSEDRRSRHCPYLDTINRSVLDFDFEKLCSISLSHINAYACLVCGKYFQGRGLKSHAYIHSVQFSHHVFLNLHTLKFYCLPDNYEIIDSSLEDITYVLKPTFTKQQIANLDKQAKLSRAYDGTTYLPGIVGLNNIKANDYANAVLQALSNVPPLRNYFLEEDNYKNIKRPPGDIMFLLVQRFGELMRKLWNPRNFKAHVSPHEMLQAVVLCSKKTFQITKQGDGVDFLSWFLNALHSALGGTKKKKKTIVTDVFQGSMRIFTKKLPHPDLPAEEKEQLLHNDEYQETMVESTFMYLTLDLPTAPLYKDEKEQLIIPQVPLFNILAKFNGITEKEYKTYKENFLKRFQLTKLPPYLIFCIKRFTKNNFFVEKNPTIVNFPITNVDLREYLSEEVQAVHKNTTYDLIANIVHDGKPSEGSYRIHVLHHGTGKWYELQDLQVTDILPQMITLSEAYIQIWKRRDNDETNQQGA
How it was run: as §1

[5] = target: T4, USP4 (UniProt Q13107)
T4 sequence (whole entry): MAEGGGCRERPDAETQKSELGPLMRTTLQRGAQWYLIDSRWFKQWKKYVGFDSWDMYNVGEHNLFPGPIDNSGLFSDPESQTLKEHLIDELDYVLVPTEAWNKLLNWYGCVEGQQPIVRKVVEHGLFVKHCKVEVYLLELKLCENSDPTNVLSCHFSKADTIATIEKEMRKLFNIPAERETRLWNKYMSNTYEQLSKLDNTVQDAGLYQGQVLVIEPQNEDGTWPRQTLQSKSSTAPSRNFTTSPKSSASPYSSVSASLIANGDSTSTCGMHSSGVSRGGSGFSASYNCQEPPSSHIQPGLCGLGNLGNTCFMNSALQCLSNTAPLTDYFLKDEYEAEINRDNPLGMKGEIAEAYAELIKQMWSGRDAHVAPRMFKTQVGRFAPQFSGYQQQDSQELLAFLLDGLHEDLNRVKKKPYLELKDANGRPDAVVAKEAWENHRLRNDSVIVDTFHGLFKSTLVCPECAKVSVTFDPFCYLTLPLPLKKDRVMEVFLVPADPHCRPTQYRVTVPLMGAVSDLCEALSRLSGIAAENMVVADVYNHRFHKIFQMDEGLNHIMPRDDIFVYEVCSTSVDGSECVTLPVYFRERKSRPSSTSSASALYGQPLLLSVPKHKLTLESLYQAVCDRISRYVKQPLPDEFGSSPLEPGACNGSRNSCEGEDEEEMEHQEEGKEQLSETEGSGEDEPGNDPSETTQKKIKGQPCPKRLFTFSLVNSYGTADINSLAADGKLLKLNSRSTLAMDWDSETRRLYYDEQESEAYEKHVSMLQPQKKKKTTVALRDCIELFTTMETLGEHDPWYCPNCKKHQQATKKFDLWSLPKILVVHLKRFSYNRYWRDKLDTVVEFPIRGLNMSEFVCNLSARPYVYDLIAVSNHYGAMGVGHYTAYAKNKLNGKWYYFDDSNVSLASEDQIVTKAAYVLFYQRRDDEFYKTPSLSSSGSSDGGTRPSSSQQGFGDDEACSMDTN
How it was run: as §1

Measured: log2 ratio of Biotin-Ahx-Ub-VS probe labelling

Chain of USP34 (Q70CQ2 whole entry, the tested form may be a part): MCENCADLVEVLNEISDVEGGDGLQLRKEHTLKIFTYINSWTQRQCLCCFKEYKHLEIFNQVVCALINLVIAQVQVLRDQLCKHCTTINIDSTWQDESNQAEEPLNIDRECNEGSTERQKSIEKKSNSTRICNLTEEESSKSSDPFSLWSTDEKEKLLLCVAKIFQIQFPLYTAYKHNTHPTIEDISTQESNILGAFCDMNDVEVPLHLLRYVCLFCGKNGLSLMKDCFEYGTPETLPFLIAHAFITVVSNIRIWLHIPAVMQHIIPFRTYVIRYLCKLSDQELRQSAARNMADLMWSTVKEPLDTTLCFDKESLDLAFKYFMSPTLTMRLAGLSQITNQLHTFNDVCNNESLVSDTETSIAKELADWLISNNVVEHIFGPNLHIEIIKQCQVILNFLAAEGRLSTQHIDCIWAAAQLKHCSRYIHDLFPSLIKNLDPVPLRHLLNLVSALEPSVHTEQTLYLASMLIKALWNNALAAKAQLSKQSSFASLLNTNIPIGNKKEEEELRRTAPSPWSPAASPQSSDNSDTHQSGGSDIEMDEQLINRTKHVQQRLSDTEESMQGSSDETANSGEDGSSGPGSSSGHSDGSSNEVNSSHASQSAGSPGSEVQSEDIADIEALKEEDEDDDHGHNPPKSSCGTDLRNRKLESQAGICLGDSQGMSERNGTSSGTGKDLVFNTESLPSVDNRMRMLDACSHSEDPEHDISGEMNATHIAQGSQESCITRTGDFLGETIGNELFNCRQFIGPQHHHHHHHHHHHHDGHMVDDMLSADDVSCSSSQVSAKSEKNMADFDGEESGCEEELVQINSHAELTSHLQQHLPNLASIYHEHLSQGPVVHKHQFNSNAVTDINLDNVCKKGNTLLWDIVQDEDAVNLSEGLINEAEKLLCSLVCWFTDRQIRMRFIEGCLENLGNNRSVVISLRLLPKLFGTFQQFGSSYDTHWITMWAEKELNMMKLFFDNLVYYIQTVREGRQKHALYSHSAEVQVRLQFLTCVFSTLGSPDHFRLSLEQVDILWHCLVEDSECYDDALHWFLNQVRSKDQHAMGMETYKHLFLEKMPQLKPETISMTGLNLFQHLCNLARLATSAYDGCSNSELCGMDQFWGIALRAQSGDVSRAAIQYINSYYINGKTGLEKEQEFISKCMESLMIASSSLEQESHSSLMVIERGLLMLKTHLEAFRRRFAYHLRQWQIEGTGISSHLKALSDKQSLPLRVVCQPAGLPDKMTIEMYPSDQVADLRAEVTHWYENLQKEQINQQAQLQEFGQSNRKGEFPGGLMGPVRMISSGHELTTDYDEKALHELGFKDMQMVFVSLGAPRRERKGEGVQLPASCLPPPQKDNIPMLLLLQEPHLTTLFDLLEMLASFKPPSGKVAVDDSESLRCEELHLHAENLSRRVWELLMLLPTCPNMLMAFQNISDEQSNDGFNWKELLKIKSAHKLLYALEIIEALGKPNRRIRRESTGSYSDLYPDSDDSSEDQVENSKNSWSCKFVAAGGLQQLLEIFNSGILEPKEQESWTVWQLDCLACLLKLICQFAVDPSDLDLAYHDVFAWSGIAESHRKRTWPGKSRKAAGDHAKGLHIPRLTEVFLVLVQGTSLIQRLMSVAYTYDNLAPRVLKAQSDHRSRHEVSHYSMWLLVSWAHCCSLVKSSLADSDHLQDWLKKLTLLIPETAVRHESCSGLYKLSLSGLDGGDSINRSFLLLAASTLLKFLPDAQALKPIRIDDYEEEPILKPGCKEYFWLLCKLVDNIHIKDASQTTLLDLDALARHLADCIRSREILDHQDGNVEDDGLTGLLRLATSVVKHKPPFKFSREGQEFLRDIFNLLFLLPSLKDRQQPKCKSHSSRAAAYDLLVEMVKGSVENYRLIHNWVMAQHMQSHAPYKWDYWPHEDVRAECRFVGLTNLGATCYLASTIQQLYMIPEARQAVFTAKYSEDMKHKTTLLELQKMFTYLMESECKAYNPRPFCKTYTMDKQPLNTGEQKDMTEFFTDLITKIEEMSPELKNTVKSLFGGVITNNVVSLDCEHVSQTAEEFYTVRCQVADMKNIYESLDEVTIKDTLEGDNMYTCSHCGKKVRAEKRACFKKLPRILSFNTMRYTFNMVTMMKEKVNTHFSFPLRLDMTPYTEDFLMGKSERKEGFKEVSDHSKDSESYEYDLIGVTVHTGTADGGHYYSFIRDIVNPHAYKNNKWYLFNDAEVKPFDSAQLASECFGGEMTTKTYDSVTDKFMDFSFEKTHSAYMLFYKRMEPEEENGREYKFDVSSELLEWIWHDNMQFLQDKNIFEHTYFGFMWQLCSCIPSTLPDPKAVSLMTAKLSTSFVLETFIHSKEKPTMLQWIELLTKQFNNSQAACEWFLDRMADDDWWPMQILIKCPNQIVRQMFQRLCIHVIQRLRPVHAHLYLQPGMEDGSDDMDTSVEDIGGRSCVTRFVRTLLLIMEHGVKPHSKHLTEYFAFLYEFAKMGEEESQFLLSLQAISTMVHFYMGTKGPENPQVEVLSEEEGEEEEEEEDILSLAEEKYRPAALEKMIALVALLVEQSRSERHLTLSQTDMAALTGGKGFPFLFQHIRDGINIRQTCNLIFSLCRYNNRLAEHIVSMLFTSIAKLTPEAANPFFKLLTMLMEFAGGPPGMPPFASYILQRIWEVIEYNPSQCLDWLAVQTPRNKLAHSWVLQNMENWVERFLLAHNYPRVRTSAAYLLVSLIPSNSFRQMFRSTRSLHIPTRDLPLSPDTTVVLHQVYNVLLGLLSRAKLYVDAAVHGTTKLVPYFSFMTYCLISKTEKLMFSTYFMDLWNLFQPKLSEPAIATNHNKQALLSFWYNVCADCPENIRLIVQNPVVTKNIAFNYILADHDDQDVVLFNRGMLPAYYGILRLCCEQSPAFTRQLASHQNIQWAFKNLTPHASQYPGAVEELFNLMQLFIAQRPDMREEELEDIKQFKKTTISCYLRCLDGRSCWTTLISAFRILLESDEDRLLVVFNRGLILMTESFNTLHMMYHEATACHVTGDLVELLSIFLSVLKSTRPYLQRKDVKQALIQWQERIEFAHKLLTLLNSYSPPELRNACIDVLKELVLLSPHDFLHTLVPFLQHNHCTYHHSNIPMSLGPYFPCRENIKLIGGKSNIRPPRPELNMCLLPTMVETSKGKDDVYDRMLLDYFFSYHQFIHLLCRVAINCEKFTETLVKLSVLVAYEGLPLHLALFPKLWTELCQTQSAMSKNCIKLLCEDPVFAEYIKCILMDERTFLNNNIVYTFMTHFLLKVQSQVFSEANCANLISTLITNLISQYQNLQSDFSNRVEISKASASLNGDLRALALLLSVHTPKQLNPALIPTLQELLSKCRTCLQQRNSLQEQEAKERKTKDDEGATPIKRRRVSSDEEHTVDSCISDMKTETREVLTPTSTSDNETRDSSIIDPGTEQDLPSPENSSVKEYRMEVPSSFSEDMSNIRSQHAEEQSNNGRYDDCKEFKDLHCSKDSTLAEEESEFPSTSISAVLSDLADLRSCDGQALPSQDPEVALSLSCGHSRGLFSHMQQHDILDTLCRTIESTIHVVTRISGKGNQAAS

O=C(CCl)NCCc1cccc2ccccc12
inactive: [1] -0.192 | [2] -0.0173 | [3] 0.0792 | [4] -0.0508 | [5] 0.143
